# The panel holds about 79,000 compounds, 15% with a hit somewhere; the sample as a whole holds those more often. Unmarked numbers belong to inactive results. The source made the active and inactive calls. Cut-off read from the data, not from the text of the source: active = growth inhibition above about 70%; inactive = the rest.
# Legend:
# [1] = NCI Yeast Anticancer Drug Screen. Data for the rad50 strain (AID 155);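 note: 0% = growth of vehicle-only cultures of the same strain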; details: S. cerevisiae rad50 strain growth inhibition, hits give high values
# Method in brief: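 Compounds were tested on a yeast strain with an engineered DNA damage repair alteration; the reported value is growth inhibition normalised to vehicle treatment.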
# [2] = NCI Yeast Anticancer Drug Screen. Data for the mec2-1 strain (AID 157); details: S. cerevisiae mec2-1 strain, hits give high values
# Method in brief: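 Yeast mec2-1 mutant treated with compound. Readout: growth inhibition vs vehicle controls.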
# [3] = NCI Yeast Anticancer Drug Screen. Data for the sgs1 mgt1 strain (AID 161);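 note: 0% = growth of cultures given vehicle only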; details: S. cerevisiae sgs1 mgt1 strain, hits give high values
# Method in brief: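 Test agents were incubated with a DNA-repair-mutant yeast strain. Growth was then read and compared against vehicle-treated controls.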
# [4] = NCI Yeast Anticancer Drug Screen. Data for the cln2 rad14 strain (AID 165);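 note: 0% = growth equal to vehicle treated cultures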; details: S. cerevisiae cln2 rad14 strain, hits give high values
# Method in brief: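 cln2 rad14 yeast strain; compound exposure; growth inhibition read vs vehicle controls.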
# [5] = NCI Yeast Anticancer Drug Screen. Data for the bub3 strain (AID 167); details: S. cerevisiae bub3 mutant strain, hits give high values
# Method in brief: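 Growth of a checkpoint-deficient yeast mutant is measured after compound exposure. Values represent inhibition relative to vehicle.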
# [6] = NCI Yeast Anticancer Drug Screen. Data for the mlh1 rad18 strain (AID 175); details: S. cerevisiae mlh1 rad18 strain growth inhibition, hits give high values
# Method in brief: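 Yeast w/ defined DNA-repair lesions; compound exposure; growth vs vehicle controls → % inhibition.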
# [7] = at 5.0 µM (retest, dose inferred, filed as 0.5)
# [8] = at 50.0 µM (retest, dose inferred, filed as 5.0)
Structure (SMILES),"growth inhibition [1, 7]","growth inhibition [1, 8]",growth inhibition ([1]; at 50.0 µM),"growth inhibition [2, 7]","growth inhibition [2, 8]",growth inhibition ([2]; at 50.0 µM),"growth inhibition [3, 7]","growth inhibition [3, 8]",growth inhibition ([3]; at 50.0 µM),"growth inhibition [4, 7]","growth inhibition [4, 8]",growth inhibition ([4]; at 50.0 µM),"growth inhibition [5, 7]","growth inhibition [5, 8]",growth inhibition ([5]; at 50.0 µM),"growth inhibition [6, 7]","growth inhibition [6, 8]",growth inhibition ([6]; at 50.0 µM)
O=C1OC(c2cccc(Cl)c2)Sc2ccccc21 (configuration not stated),2%,86% (active),51.7%,0%,60%,19.4%,-12%,56%,36.2%,-7%,47%,-16.7%,26%,94% (active),83.2% (active),0%,78% (active),37.6%
CCC(C)c1ccc(O)c(C(C)c2ccccc2)c1 (configuration not stated),44%,70% (active),89.6% (active),41%,68%,92.2% (active),19%,97% (active),92.9% (active),49%,101% (active),90.3% (active),15%,100% (active),91% (active),40%,61%,90.5% (active)
CC(=O)O/N=C1/CCC2C3CC=C4CC(OC(C)=O)CCC4(C)C3CCC12C (configuration not stated),0%,69%,68.8%,16%,93% (active),71.5% (active),8%,89% (active),89.9% (active),-1%,87% (active),85% (active),-7%,74% (active),41.5%,34%,93% (active),77.1% (active)
Nc1ccc2c(c1)S(=O)(=O)c1cc(N)ccc1-2,22%,27%,41.4%,19%,15%,18.8%,20%,19%,-29%,18%,25%,5.8%,22%,27%,-17.8%,26%,25%,-43.8%
O=C1/C(=C\c2ccc([N+](=O)[O-])o2)Oc2cc(O)ccc21,97% (active),96% (active),95.2% (active),97% (active),97% (active),91.8% (active),96% (active),96% (active),95.7% (active),98% (active),98% (active),93.6% (active),75% (active),90% (active),41.5%,97% (active),98% (active),95.7% (active)
COc1ccc(C(CC(=O)c2ccccc2)Sc2ccccc2N)cc1 (configuration not stated),46%,52%,-4.15%,54%,51%,26.9%,-13%,32%,32.4%,44%,20%,-13.3%,35%,57%,49.8%,36%,46%,7.35%
CCCCCCCN(CCCCCCC)CC(=O)NC(=O)c1ccccc1,29%,99% (active),99.4% (active),21%,98% (active),97.2% (active),23%,99% (active),99.5% (active),33%,99% (active),96.8% (active),43%,99% (active),99.3% (active),26%,99% (active),99.3% (active)
Cc1ccc(-c2c(C#N)c(S)n(NS(=O)(=O)c3ccccc3)c(=O)c2C#N)cc1,28%,89% (active),60.1%,12%,91% (active),80% (active),32%,94% (active),83.8% (active),47%,64%,29.4%,53%,94% (active),71.2% (active),16%,66%,75.6% (active)
Fc1cccc(NC(=S)SCc2ccco2)c1,9%,84% (active),97.7% (active),-1%,93% (active),84.2% (active),2%,80% (active),96% (active),-2%,45%,61.2%,-11%,61%,82% (active),-1%,89% (active),97.2% (active)
CN1C(=O)c2cccc3cc([N+](=O)[O-])cc(c23)C1=O,6%,80% (active),82.7% (active),-16%,76% (active),29.1%,6%,69%,85.8% (active),17%,80% (active),56.6%,3%,88% (active),64%,15%,53%,56.6%
COC(=O)c1ccc(CCC2=CC(=O)C=CC2=O)cc1,39%,99% (active),84.3% (active),39%,100% (active),92.8% (active),35%,100% (active),91.2% (active),29%,75% (active),89.3% (active),43%,100% (active),91.3% (active),49%,99% (active),65.8%
CC[C@@]1(O)C[C@H](OC2CC(N(C)C)C(OC3CC(O)C(OC4CCC(=O)C(C)O4)C(C)O3)C(C)O2)c2c(cc3c(c2O)C(=O)c2c(O)cccc2C3=O)[C@H]1C(=O)OC (some centres not stated),95% (active),97% (active),91.2% (active),98% (active),99% (active),92.8% (active),92% (active),97% (active),91.9% (active),92% (active),98% (active),89.2% (active),95% (active),98% (active),91.8% (active),97% (active),98% (active),92% (active)
CCN(CC)C(=S)N=Nc1c(O)[nH]c2ccccc12,80% (active),99% (active),82.5% (active),76% (active),99% (active),87.2% (active),81% (active),99% (active),89.3% (active),85% (active),90% (active),89.8% (active),76% (active),99% (active),91% (active),82% (active),99% (active),92% (active)
CCOC(=O)N1C=CC(=C2C(=C3C=CN(C(=O)OCC)C=C3)C(=C3C=CN(C(=O)OCC)C=C3)C2=C2C=CN(C(=O)OCC)C=C2)C=C1,55%,95% (active),95.9% (active),-4%,57%,75.3% (active),-4%,60%,65.8%,-3%,52%,-0.55%,-4%,47%,54.1%,1%,58%,85.7% (active)
COc1ccc(-n2c3c(c4c(N)ncnc42)CCCC3)cc1,-2%,-4%,-21.3%,-12%,-3%,-7.3%,11%,-3%,-13%,-11%,43%,-33%,-2%,-13%,-69.2%,2%,-13%,-16.4%
O=NN(CCCl)C(=O)Oc1ccc(OC(=O)N(CCCl)N=O)cc1,87% (active),92% (active),59.6%,86% (active),99% (active),91% (active),93% (active),99% (active),90.2% (active),53%,90% (active),83.5% (active),56%,93% (active),84.5% (active),96% (active),97% (active),90.6% (active)
C=C1C(=O)O[C@@H]2C[C@@]3(C)CCC[C@H](C)C3=C[C@H]12 (tested in a mixture with another compound),9%,96% (active),91.8% (active),14%,97% (active),93% (active),4%,97% (active),92.3% (active),30%,91% (active),90% (active),13%,98% (active),91.2% (active),19%,98% (active),91.5% (active)
COc1cc(NCC(C#N)C#N)ccc1N=Nc1ccc(Cl)cc1,-5%,58%,86.2% (active),-2%,67%,70.8% (active),4%,72% (active),85.3% (active),-7%,46%,76.8% (active),-23%,87% (active),79.5% (active),-37%,81% (active),82.7% (active)
CC12CC(O)C3C(CCC4CCCCC43C)C1CC/C2=N/O (configuration not stated),47%,-10%,86.6% (active),45%,7%,91.2% (active),27%,1%,93.3% (active),8%,-6%,50.8%,10%,-5%,93.9% (active),52%,5%,94.6% (active)

# From PubChem BioAssay (NCI)
